In article PMC7862700, “An all-to-all approach to the identification of sequence-specific readers for epigenetic DNA modifications on cytosine”:

Experiments:
Assay in all cases: DAPPL (digital affinity profiling via proximity ligation, sequencing); 10 mM Tris-HCl pH 7.5, 50 mM NaCl, 1 mM DTT, 4% glycerol, room temperature, 30 min; GST-TFs on glutathione beads, 16-mer random dsDNA library, 0.1% formaldehyde crosslink after washing; high values mean tight binding
FEV = target: T1, FEV (Homo sapiens, UniProt Q99581 1-238); conditions: protein: recombinant; tags: N-terminal GST; dsDNA, one strand shown
T1 sequence: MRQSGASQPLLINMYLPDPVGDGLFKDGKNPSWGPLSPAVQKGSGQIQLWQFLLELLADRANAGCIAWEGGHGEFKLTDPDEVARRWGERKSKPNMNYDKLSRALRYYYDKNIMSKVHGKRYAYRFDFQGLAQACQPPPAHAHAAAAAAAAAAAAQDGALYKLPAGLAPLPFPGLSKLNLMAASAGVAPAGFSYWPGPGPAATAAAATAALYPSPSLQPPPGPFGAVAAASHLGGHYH
In short: (§1)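 GST fusions of human transcription factors were expressed in yeast and captured with glutathione beads. Once given DNA barcodes and pooled alongside a tag-only sample, they were incubated for 30 min at room temperature with 200 nmole of a random double-stranded 16-mer DNA library in Tris/NaCl/DTT/glycerol buffer, then washed, crosslinked (0.1% formaldehyde), proximity-ligated, PCR-amplified and sequenced on an Illumina NextSeq500. The binding signal of each hexamer is its read frequency for a factor divided by its frequency for the tag-only sample.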

ETV5 = ETV5 (Homo sapiens, UniProt P41161 1-510); conditions: protein: recombinant; tags: N-terminal GST; dsDNA, one strand shown
Chain of ETV5 (P41161 whole entry): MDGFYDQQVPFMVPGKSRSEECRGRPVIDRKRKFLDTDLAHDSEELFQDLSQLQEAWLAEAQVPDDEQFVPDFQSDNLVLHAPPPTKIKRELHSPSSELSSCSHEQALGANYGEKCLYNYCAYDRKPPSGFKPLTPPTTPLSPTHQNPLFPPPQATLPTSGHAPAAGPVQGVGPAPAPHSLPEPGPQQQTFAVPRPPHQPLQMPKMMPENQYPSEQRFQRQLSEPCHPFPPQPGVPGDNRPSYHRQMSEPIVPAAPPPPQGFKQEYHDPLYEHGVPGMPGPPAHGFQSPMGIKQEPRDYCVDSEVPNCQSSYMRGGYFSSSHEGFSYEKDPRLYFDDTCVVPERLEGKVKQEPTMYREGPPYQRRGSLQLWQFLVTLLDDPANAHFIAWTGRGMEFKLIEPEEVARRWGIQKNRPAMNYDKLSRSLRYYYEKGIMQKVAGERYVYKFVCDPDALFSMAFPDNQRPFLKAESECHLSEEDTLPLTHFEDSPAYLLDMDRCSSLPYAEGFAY
In short: as §1

HSF1 = HSF1 (Homo sapiens, UniProt Q00613 1-529); conditions: protein: recombinant; tags: N-terminal GST; chain copies: 3; dsDNA, one strand shown
Chain of HSF1 (Q00613 whole entry): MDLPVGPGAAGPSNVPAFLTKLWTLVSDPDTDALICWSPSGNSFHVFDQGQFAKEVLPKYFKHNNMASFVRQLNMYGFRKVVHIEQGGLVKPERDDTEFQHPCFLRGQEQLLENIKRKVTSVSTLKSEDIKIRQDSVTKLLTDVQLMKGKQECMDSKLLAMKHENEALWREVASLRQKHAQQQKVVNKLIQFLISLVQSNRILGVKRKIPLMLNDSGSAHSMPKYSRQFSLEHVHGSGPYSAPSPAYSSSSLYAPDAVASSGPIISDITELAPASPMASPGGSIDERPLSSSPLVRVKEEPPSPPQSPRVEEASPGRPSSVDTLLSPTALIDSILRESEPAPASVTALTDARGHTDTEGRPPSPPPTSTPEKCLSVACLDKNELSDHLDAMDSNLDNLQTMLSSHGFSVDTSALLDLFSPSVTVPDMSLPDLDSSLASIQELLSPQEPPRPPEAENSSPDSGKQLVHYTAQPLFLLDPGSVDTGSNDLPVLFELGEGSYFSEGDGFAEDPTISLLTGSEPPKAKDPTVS
In short: as §1

SPIC = target: T2, SPIC (Homo sapiens, UniProt Q8N5J4 1-248); conditions: protein: recombinant; tags: N-terminal GST; dsDNA, one strand shown
T2 sequence: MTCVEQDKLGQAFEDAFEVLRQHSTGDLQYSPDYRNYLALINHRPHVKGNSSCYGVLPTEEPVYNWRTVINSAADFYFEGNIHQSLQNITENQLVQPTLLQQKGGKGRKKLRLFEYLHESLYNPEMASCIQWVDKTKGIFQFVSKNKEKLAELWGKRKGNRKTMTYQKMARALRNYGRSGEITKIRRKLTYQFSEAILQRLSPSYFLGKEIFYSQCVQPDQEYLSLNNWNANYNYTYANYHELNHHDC
In short: as §1

ELF4 = ELF4 (Homo sapiens, UniProt Q99607 1-663); conditions: protein: recombinant; tags: N-terminal GST; dsDNA, one strand shown
Chain of ELF4 (Q99607 whole entry): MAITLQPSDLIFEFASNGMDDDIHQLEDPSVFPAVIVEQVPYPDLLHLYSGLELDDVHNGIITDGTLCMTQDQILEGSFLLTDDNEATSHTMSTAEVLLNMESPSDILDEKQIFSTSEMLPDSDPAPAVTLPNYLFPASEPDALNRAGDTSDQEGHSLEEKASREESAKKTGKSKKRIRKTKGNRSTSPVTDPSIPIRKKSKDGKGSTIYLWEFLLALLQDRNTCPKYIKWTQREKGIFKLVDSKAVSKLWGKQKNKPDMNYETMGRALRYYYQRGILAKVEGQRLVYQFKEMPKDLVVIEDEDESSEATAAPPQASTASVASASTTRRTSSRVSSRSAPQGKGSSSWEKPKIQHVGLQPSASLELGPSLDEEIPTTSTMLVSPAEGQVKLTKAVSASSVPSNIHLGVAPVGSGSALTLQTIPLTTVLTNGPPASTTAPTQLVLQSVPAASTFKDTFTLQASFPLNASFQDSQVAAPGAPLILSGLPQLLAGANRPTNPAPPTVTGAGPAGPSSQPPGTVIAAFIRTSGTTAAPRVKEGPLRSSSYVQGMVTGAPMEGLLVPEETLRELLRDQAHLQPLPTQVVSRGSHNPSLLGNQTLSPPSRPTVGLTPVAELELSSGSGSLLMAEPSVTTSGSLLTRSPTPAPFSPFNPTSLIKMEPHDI
In short: as §1

ELK4 = target: T3, ELK4 (Homo sapiens, UniProt P28324-2 1-405); conditions: protein: recombinant; tags: N-terminal GST; dsDNA, one strand shown
T3 sequence: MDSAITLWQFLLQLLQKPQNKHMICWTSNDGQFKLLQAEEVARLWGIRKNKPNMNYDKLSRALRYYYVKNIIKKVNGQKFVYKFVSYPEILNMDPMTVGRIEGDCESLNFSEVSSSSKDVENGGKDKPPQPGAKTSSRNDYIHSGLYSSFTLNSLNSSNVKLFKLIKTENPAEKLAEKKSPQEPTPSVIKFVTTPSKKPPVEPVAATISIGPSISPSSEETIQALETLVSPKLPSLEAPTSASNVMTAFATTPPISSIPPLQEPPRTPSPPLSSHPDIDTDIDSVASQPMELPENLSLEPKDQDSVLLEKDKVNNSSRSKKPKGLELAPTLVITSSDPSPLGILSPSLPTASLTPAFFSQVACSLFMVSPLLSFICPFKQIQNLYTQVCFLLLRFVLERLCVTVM
In short: as §1

ELF3 = target: T4, ELF3 (Homo sapiens, UniProt P78545 1-371); conditions: protein: recombinant; tags: N-terminal GST; dsDNA, one strand shown
T4 sequence: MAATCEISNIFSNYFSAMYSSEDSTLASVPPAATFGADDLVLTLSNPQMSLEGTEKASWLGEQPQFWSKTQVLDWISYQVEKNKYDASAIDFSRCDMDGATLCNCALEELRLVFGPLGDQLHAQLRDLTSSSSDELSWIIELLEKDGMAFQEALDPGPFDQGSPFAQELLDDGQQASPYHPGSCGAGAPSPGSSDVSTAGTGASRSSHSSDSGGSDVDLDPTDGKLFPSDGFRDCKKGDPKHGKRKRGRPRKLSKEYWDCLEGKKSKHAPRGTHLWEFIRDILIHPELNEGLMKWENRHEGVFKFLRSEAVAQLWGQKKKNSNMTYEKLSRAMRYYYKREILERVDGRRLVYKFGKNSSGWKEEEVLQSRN
In short: as §1

CRX = CRX (Homo sapiens, UniProt O43186 1-299); conditions: protein: recombinant; tags: N-terminal GST; dsDNA, one strand shown
Chain of CRX (O43186 whole entry): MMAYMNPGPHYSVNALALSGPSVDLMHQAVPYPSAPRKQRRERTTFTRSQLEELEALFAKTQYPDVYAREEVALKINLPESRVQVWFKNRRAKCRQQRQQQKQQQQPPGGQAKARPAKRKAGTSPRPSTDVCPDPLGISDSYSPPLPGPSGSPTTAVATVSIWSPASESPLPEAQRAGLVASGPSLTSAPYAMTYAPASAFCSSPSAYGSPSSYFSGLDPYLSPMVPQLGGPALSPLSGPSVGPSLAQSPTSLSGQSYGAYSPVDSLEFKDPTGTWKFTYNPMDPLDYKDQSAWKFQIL
In short: as §1

ETV1 = ETV1 (Homo sapiens, UniProt P50549 1-477); conditions: protein: recombinant; tags: N-terminal GST; dsDNA, one strand shown
Chain of ETV1 (P50549 whole entry): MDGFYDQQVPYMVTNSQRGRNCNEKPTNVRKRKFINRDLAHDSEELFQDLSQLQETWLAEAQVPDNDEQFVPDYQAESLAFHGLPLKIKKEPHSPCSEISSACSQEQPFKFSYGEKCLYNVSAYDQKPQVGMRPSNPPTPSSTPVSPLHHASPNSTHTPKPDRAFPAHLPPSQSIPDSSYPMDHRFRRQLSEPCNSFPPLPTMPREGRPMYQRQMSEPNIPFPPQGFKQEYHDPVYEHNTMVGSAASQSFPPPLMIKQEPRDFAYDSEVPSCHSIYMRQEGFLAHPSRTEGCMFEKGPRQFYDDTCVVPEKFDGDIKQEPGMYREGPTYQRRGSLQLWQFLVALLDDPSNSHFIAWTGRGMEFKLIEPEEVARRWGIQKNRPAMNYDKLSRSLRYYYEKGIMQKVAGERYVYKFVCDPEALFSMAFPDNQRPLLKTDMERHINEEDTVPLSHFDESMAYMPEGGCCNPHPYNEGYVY
In short: as §1

ERF = target: T5, ERF (Homo sapiens, UniProt P50548 1-548); conditions: protein: recombinant; tags: N-terminal GST; dsDNA, one strand shown
T5 sequence: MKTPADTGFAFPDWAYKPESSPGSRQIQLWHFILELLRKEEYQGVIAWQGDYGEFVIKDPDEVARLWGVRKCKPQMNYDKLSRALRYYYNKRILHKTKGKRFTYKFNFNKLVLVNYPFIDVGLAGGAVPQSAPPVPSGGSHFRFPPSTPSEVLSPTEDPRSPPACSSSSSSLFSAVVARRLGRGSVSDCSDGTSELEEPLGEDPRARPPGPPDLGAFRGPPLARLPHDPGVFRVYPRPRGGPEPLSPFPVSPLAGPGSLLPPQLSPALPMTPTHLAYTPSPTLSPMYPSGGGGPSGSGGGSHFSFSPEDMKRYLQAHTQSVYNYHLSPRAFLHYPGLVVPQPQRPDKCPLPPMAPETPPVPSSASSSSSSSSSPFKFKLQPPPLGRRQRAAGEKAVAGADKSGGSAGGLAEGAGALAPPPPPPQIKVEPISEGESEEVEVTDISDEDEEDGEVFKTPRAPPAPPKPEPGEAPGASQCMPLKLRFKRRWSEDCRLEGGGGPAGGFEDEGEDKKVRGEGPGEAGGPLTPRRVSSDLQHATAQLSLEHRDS
In short: as §1

ETV3L = target: T6, ETV3L (Homo sapiens, UniProt Q6ZN32 1-361); conditions: protein: recombinant; tags: N-terminal GST; dsDNA, one strand shown
T6 sequence: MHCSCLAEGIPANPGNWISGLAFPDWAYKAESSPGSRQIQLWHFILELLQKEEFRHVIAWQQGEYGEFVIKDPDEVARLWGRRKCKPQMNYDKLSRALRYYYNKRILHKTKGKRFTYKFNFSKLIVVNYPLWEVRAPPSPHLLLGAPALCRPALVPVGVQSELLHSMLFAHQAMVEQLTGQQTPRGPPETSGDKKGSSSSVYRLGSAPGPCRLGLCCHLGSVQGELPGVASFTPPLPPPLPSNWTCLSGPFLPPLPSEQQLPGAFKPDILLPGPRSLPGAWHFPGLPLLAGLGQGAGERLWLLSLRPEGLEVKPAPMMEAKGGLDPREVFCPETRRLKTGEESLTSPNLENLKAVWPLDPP
In short: as §1

ETS2 = target: T7, ETS2 (Homo sapiens, UniProt P15036 1-469); conditions: protein: recombinant; tags: N-terminal GST; dsDNA, one strand shown
T7 sequence: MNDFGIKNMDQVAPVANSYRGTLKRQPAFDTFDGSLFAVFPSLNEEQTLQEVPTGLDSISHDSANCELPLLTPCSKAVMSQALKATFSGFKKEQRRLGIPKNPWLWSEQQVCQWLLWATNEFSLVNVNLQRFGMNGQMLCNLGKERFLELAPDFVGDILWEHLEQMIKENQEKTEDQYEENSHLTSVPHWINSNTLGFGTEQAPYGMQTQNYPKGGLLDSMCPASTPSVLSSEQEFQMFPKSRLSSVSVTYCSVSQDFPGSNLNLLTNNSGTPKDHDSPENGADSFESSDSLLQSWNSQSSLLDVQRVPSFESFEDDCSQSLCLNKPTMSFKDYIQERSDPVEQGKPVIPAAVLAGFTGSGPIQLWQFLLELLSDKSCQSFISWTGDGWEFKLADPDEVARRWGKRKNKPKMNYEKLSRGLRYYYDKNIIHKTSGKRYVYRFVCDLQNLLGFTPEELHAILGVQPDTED
In short: as §1

SPDEF = target: T8, SPDEF (Homo sapiens, UniProt O95238 1-335); conditions: protein: recombinant; tags: N-terminal GST; dsDNA, one strand shown
T8 sequence: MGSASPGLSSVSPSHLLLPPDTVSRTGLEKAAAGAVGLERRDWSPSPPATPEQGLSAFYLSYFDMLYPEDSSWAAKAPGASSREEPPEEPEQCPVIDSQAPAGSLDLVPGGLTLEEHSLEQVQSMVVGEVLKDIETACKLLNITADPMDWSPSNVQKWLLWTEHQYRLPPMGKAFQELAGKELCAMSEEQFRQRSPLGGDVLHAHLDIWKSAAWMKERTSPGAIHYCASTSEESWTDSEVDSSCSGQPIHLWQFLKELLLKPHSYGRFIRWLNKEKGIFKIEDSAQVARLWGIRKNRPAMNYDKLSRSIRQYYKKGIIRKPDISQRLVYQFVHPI
In short: as §1

ETV7 = target: T9, ETV7 (Homo sapiens, UniProt Q9Y603 1-341); conditions: protein: recombinant; tags: N-terminal GST; dsDNA, one strand shown
T9 sequence: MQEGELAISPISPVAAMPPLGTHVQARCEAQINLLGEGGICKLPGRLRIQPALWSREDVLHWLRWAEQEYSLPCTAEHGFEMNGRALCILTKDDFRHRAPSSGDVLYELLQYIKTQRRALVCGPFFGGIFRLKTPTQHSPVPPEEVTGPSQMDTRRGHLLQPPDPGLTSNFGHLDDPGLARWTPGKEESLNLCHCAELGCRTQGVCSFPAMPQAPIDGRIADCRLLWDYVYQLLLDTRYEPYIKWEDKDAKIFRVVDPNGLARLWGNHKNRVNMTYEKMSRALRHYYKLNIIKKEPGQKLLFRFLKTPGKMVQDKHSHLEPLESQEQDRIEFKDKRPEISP
In short: as §1

ELF5 = target: T10, ELF5 (Homo sapiens, UniProt Q9UKW6-2 1-255); conditions: protein: recombinant; tags: N-terminal GST; dsDNA, one strand shown
T10 sequence: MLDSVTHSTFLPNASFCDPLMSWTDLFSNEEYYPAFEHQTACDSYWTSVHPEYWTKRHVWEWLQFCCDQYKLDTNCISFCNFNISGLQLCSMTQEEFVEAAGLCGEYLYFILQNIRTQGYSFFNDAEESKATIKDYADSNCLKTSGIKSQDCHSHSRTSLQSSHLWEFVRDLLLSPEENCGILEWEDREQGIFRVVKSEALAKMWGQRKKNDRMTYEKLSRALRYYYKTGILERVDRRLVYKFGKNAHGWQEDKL
In short: as §1

ETV3 = target: T11, ETV3 (Homo sapiens, UniProt P41162-2 1-143); conditions: protein: recombinant; tags: N-terminal GST; dsDNA, one strand shown
T11 sequence: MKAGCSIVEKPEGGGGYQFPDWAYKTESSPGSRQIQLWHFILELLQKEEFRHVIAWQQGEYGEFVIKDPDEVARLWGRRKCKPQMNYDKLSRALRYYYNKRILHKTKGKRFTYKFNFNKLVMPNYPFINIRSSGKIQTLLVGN
In short: as §1

ETV6 = ETV6 (Homo sapiens, UniProt P41212 1-452); conditions: protein: recombinant; tags: N-terminal GST; dsDNA, one strand shown
Chain of ETV6 (P41212 whole entry): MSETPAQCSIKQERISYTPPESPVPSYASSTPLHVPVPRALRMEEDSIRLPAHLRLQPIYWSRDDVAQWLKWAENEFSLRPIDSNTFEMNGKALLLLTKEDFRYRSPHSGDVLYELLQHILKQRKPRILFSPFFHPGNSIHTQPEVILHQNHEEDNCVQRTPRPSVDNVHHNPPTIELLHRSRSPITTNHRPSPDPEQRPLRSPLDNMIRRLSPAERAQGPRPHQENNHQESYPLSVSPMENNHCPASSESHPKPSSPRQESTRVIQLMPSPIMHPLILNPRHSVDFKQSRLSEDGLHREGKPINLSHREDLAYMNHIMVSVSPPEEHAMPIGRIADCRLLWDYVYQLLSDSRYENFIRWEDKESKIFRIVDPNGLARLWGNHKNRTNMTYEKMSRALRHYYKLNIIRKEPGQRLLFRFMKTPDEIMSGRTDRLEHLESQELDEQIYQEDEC
In short: as §1

In the case of TGGTTA, the binding signal (FEV) is reported as 1.05 fold enrichment (6-mer frequency, TF over GST control), the binding signal (ETV5) is reported as 1.03 fold enrichment (6-mer frequency, TF over GST control) and the binding signal (HSF1) is reported as 1.03 fold enrichment (6-mer frequency, TF over GST control). The binding signal (SPIC) was 1.25 fold enrichment (6-mer frequency, TF over GST control), the binding signal (ELF4) was 1.02 fold enrichment (6-mer frequency, TF over GST control) and the binding signal (ELK4) was 1.06 fold enrichment (6-mer frequency, TF over GST control). For the same sequence, the binding signal (ELF3) was 1.16 fold enrichment (6-mer frequency, TF over GST control), the binding signal (CRX) was 1.15 fold enrichment (6-mer frequency, TF over GST control) and the binding signal (ETV1) was 1.01 fold enrichment (6-mer frequency, TF over GST control). For the same sequence, the binding signal (ERF) was 1.05 fold enrichment (6-mer frequency, TF over GST control), the binding signal (ETV3L) was 1.12 fold enrichment (6-mer frequency, TF over GST control) and the binding signal (ETS2) was 1.07 fold enrichment (6-mer frequency, TF over GST control). The binding signal (SPDEF) was 1.07 fold enrichment (6-mer frequency, TF over GST control), the binding signal (ETV7) was 1.16 fold enrichment (6-mer frequency, TF over GST control) and the binding signal (ELF5) was 1.05 fold enrichment (6-mer frequency, TF over GST control). For the same sequence, the binding signal (ETV3) was 1.05 fold enrichment (6-mer frequency, TF over GST control) and the binding signal (ETV6) was 1.1 fold enrichment (6-mer frequency, TF over GST control).

In the case of CCTCGT, the binding signal (FEV) is reported as 1.18 fold enrichment (6-mer frequency, TF over GST control), the binding signal (ETV5) is reported as 1.19 fold enrichment (6-mer frequency, TF over GST control) and the binding signal (HSF1) is reported as 1.08 fold enrichment (6-mer frequency, TF over GST control). The binding signal (SPIC) was 1.25 fold enrichment (6-mer frequency, TF over GST control), the binding signal (ELF4) was 1.25 fold enrichment (6-mer frequency, TF over GST control) and the binding signal (ELK4) was 1.29 fold enrichment (6-mer frequency, TF over GST control). The binding signal (ELF3) was 1.24 fold enrichment (6-mer frequency, TF over GST control), the binding signal (ETV1) was 1.39 fold enrichment (6-mer frequency, TF over GST control) and the binding signal (ERF) was 1.23 fold enrichment (6-mer frequency, TF over GST control). The binding signal (ETV3L) was 1.2 fold enrichment (6-mer frequency, TF over GST control), the binding signal (ETS2) was 1.25 fold enrichment (6-mer frequency, TF over GST control) and the binding signal (SPDEF) was 1.19 fold enrichment (6-mer frequency, TF over GST control). For the same sequence, the binding signal (ETV7) was 1.17 fold enrichment (6-mer frequency, TF over GST control), the binding signal (ELF5) was 1.4 fold enrichment (6-mer frequency, TF over GST control) and the binding signal (ETV3) was 1.27 fold enrichment (6-mer frequency, TF over GST control). For the same sequence, the binding signal (ETV6) was 1.23 fold enrichment (6-mer frequency, TF over GST control).
